Laboratory results as given in PubChem BioAssay (NCI).
This is part of a sample that, as a whole, favours compounds with a hit. Of some 79,000 tested, about 15% had one in any assay. Active and inactive are the calls of the source. Rule as the data show it: active = growth inhibition above about 70%; inactive = the rest.

Tests used:
[1] = NCI Yeast Anticancer Drug Screen. Data for the rad52 strain (AID 147);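 also: 0% = growth of vehicle-treated control cultures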; details: S. cerevisiae rad52 mutant growth inhibition, active compounds read high
How it was run: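 Screen used a yeast mutant impaired in DNA repair. After compound exposure, growth was measured. Values reflect inhibition compared with vehicle-treated cells.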

[2] = NCI Yeast Anticancer Drug Screen. Data for the wt1 strain (AID 149);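 also: 0% = growth of vehicle-treated wt1 cultures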; details: S. cerevisiae wt1 strain (SPY 50644) growth inhibition, active compounds read high
How it was run: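 Each compound is tested on wt1 yeast and the loss of growth versus vehicle gives the inhibition value.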

[3] = NCI Yeast Anticancer Drug Screen. Data for the rad50EPP+ strain (AID 151);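 also: 0% = growth of vehicle-treated control cultures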; details: S. cerevisiae rad50 mutant strain, active compounds read high
How it was run: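 Exposing the rad50EPP+ strain to each compound, growth was compared with vehicle-only cultures to give inhibition.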

[4] = NCI Yeast Anticancer Drug Screen. Data for the mgt1 strain (AID 153); details: S. cerevisiae mgt1 mutant growth inhibition, active compounds read high
How it was run: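 Genetically defined yeast (mgt1) treated with compound; inhibition of growth expressed against vehicle-treated controls.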

[5] = NCI Yeast Anticancer Drug Screen. Data for the rad50 strain (AID 155);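 also: 0% = growth of vehicle-only cultures of the same strain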; details: S. cerevisiae rad50 strain growth inhibition, active compounds read high
How it was run: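 Vehicle-treated cultures provide the reference for the growth inhibition reported for compound-exposed, repair-deficient yeast.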

[6] = NCI Yeast Anticancer Drug Screen. Data for the mec2-1 strain (AID 157); details: S. cerevisiae mec2-1 strain, active compounds read high
How it was run: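 Readout is yeast growth inhibition, normalised to vehicle-treated controls, in the mec2-1 strain exposed to compound.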

[7] = NCI Yeast Anticancer Drug Screen. Data for the rad14 strain (AID 159);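 also: 0% = growth of vehicle-treated control cultures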; details: S. cerevisiae rad14 strain growth inhibition, active compounds read high
How it was run: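 Inhibition of growth is reported for a repair-deficient yeast mutant following compound treatment, calculated relative to cultures that received vehicle.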

[8] = NCI Yeast Anticancer Drug Screen. Data for the sgs1 mgt1 strain (AID 161);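 also: 0% = growth of cultures given vehicle only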; details: S. cerevisiae sgs1 mgt1 strain, active compounds read high
How it was run: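 Yeast cells carrying a defined DNA-repair defect were exposed to test compounds. Growth inhibition was measured relative to vehicle-treated controls.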

[9] = NCI Yeast Anticancer Drug Screen. Data for the CLN2oe strain (AID 163);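 also: 0% = growth of vehicle-only control cultures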; details: S. cerevisiae CLN2oe strain, active compounds read high
How it was run: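 Values reflect how much compound exposure reduced yeast growth, referenced to vehicle-exposed cells. Assay organism is a strain with a defined genetic change affecting cell-cycle control.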

[10] = NCI Yeast Anticancer Drug Screen. Data for the cln2 rad14 strain (AID 165);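 also: 0% = growth equal to vehicle treated cultures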; details: S. cerevisiae cln2 rad14 strain, active compounds read high
How it was run: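 Relative to vehicle controls, growth inhibition of compound-treated cln2 rad14 yeast was recorded.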

[11] = NCI Yeast Anticancer Drug Screen. Data for the bub3 strain (AID 167); details: S. cerevisiae bub3 mutant strain, active compounds read high
How it was run: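 Mutant yeast screening strain plus compound; vehicle-treated cultures serve as the 0% inhibition reference.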

[12] = NCI Yeast Anticancer Drug Screen. Data for the wt2 strain (AID 169); details: S. cerevisiae wt2 strain growth inhibition, active compounds read high
How it was run: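 Values express reduction in yeast growth under compound treatment, referenced to vehicle-treated cells.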

[13] = NCI Yeast Anticancer Drug Screen. Data for the mlh1 strain (AID 171);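 also: 0% = growth of vehicle-treated control cultures of the same strain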; details: S. cerevisiae mlh1 strain growth inhibition, active compounds read high
How it was run: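 Steps: expose the defined-mutant yeast strain to compound; expose a parallel culture to vehicle; measure growth; express compound effect as inhibition relative to the vehicle culture.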

[14] = NCI Yeast Anticancer Drug Screen. Data for the mlh1 rad18 strain (AID 175); details: S. cerevisiae mlh1 rad18 strain growth inhibition, active compounds read high
How it was run: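 Test agents were incubated with a yeast strain of defined genotype (DNA damage repair defect). Inhibition of growth was derived by comparison with vehicle-exposed cultures.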

[15] = NCI Yeast Anticancer Drug Screen. Data for the rad18 strain (AID 177); details: S. cerevisiae rad18 mutant growth inhibition, active compounds read high
How it was run: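 A genetically defined yeast mutant impaired in DNA damage repair was treated with test compounds, then its growth was measured against cultures receiving vehicle alone.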

[16] = at 5.0 µM (retest, dose inferred, filed as 0.5)
[17] = at 50.0 µM (retest, dose inferred, filed as 5.0)

Measured: growth inhibition

O=[N+]([O-])c1ccc2c(c1)C(N1CCN(CCO)CC1)Cc1ccc(F)cc1S2 (stereo not drawn)
inactive: [1]; at 1.2 µM -2% | [1]; at 3.7 µM -2% | [1]; at 11.0 µM -3% | [1]; at 33.0 µM -2% | [1]; at 100.0 µM 18% | [2]; at 1.2 µM -2% | [2]; at 3.7 µM -3% | [2]; at 11.0 µM -3% | [2]; at 33.0 µM -3% | [2]; at 100.0 µM 15% | [3]; at 1.2 µM -2% | [3]; at 3.7 µM -1% | [3]; at 11.0 µM -1% | [3]; at 33.0 µM -1% | [3]; at 100.0 µM 1% | [4]; at 1.2 µM -1% | [4]; at 3.7 µM -3% | [4]; at 11.0 µM -5% | [4]; at 33.0 µM -4% | [4]; at 100.0 µM 34% | [5]; at 1.2 µM 1% | [5]; at 3.7 µM 1% | [5]; [16] 3% | [5]; at 11.0 µM 1% | [5]; at 33.0 µM 2% | [5]; at 50.0 µM 44.2% | [5]; at 100.0 µM 62% | [6]; at 1.2 µM -8% | [6]; at 3.7 µM -2% | [6]; [16] 0% | [6]; at 11.0 µM -4% | [6]; at 33.0 µM -4% | [6]; [17] 48% | [6]; at 50.0 µM -3.7% | [6]; at 100.0 µM 8% | [7]; at 1.2 µM -2% | [7]; at 3.7 µM -1% | [7]; at 11.0 µM 1% | [7]; at 33.0 µM 15% | [8]; [16] 13% | [9]; at 1.2 µM -6% | [9]; at 3.7 µM -5% | [9]; at 11.0 µM 0% | [9]; at 33.0 µM 1% | [9]; at 100.0 µM 20% | [10]; [16] 2% | [10]; [17] 43% | [11]; at 1.2 µM -1% | [11]; at 3.7 µM -4% | [11]; [16] -2% | [11]; at 11.0 µM 0% | [11]; at 33.0 µM -5% | [11]; at 50.0 µM -1.1% | [11]; at 100.0 µM 24% | [12]; at 1.2 µM -2% | [12]; at 3.7 µM -3% | [12]; at 11.0 µM -3% | [12]; at 33.0 µM -3% | [12]; at 100.0 µM 36% | [13]; at 1.2 µM -3% | [13]; at 3.7 µM -3% | [13]; at 11.0 µM -2% | [13]; at 33.0 µM -3% | [13]; at 100.0 µM 35% | [14]; [16] 0% | [14]; [17] -13% | [14]; at 50.0 µM 44.4% | [15]; at 1.2 µM -3% | [15]; at 3.7 µM -5% | [15]; at 11.0 µM -3% | [15]; at 33.0 µM 0% | [15]; at 100.0 µM 64%
active: [5]; [17] 71% | [7]; at 100.0 µM 93% | [8]; [17] 90% | [8]; at 50.0 µM 72.8% | [10]; at 50.0 µM 78.6% | [11]; [17] 79%
